Measured values as given in PubChem BioAssay AID2116 (The Scripps Research Institute Molecular Screening Center, 2009).
Active and inactive are the calls of the source. How the calls were made is not given here.

molecular target: Mucolipin-3 (Homo sapiens) (UniProt Q8TDD5); assay: activators of mucolipin-3 and mucolipin-2 – cell-based, patch clamp, Fura-2 profiling panel (AID 2116); settings: HEK293 cells expressing TRPML3-YFP, TRPML3 Patch Clamp Assay; patch clamp current at -80 mV
Sequence (Q8TDD5 whole entry, looked up): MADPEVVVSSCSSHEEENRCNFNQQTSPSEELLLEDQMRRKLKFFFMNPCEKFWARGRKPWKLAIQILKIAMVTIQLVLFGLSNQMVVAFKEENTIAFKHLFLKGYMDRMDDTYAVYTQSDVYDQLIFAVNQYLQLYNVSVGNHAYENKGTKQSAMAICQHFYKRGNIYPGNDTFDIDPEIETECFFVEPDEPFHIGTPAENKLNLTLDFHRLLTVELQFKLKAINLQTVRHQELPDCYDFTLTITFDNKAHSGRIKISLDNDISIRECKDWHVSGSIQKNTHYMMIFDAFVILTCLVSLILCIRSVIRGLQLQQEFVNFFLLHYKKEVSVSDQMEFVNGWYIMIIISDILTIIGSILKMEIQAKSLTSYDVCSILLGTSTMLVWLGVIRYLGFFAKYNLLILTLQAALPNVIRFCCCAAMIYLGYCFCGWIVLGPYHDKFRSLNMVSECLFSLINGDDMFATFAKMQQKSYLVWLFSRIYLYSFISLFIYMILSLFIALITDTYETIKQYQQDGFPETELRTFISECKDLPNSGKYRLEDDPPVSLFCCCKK

How did the outcome turn out when O=S(=O)(Nc1ccccc1N1CCOCC1)c1ccc(Cl)s1 was run?
The outcome was “active; no effect on six other TRP channels”.

What about the current density of the same molecule?
Its current density is -0.37 nA/pF.

Which results are given for O=S(=O)(Nc1ccccc1N1CCCCC1)c1ccc(Cl)s1?
outcome: active; no effect on six other TRP channels; current density: -0.24 nA/pF

What does the source list for O=S(=O)(NC1CCCCC1N1CCOCC1)c1ccc(Cl)cc1 (stereo not given)?
outcome: active; no effect on six other TRP channels; current density: -0.55 nA/pF

Cc1ccc(N2CCN(S(=O)(=O)N3CCCCC3)CC2)c(C)c1 was tested. Which outcome did it give?
Its outcome is “active; no effect on six other TRP channels”.

What about the current density of the same molecule?
Its current density is -0.42 nA/pF.

With Cc1ccc(S(=O)(=O)Nc2ccccc2-c2ccccc2)cc1 as the molecule, how does the outcome read?
The outcome was “active; no effect on six other TRP channels”.

What about the current density of the same molecule?
Its current density is -0.02 nA/pF.
